Source: PubChem
HCMV inh = inhibitors of human cytomegalovirus; HFF cells, HCMV-luciferase reporter, 72 h; active compounds read low; activity change, negative = inhibition, % at 57.5 µM; 410,000 compounds, 4.5% hits; AID 1259415; in the data active means activity change below about -60%; inconclusive means no clear call, values can overlap the other calls; inactive means above about -39%
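After 16 h attachment at 37C, HFF cells received test compound and HCMV-luciferase (1 PFU/cell); reporter luminescence read 72 h later, data normalized against buffer-only and known inhibitor Salinomycin.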
MARV entry inh = inhibitors of Marburg virus binding or cell entry; 300,000 compounds, 1.8% hits; Potency, µM (doses to about 37.8 µM), for inactives: top-dose activity change, negative = inhibition, actives largely listed as inhibitors; Marburg virus pseudotyped entry inhibition, cell reporter; calls by dose curve; tested in HEK293 cells; further: potency means the concentration at half of the fitted maximal effect
FMDV antiviral = blocks foot and mouth disease virus; FMDV antiviral cell-based qHTS; Potency, µM (highest dose often 57.9 µM), for inactives: at the top dose activity change, negative = inhibition, usual class: inhibitors; 410,000 compounds, 1.2% hits; AID 1159524; calls by dose curve; tested in HEK293T cells; further: read-out not given here; potency means the concentration at half of the fitted maximal effect; nearly all actives have a fitted effect of over 45% in size
Lassa entry inh = Lassa virus entry inhibition; 300,000 compounds, 1.2% hits; Lassa virus pseudotype entry inhibition, cell reporter; AID 540256; Potency, µM (top dose mostly 37.9 µM), without a hit: at the top dose activity change, negative = inhibition, actives largely listed as inhibitors; calls by dose curve; tested in HEK293 cells; further: potency means the concentration at half of the fitted maximal effect; nearly all actives have a fitted effect of over 50% in size
Active calls of the source: *; u = inconclusive; x = no result given; + = active, no number; [ ] = dose if it differs, or a comment. Compounds with a hit are over-represented: about 6.2% of the library has one in this group of screens. On the % scale 0 is the no-effect control and ±100 the full control effect.

SMILES | HCMV inh | MARV entry inh | FMDV antiviral | Lassa entry inh
O=C(Nc1ccc(Cl)c(-c2nc3ccccc3o2)c1)c1ccc(-c2cccc([N+](=O)[O-])c2)o1 | -103* | 19%[46.1 µM] | -10% | 0%[46.1 µM]
CCC(CO)Oc1cc(NCc2ccccc2)c2ncn(C(C)C)c2c1 (stereo unspecified) | u | x | -11% | x
CCOC(=O)N1CCc2c(sc3c2c(=O)n(-c2ccc(CC)cc2)c(=O)n3CC(=O)c2ccc(F)cc2)C1 | -1 | -7%[46.1 µM] | -7% | -1%[46.1 µM]
CC(=O)c1c(C)nc2ccccn12 | -30 | 0% | -2% | x
CCC1CCCCN1CCCNC(=O)c1csc2c1CCCCC2 (stereo unspecified) | -31 | x | -16% | x
O=[N+]([O-])c1ccc(-c2csc(N3CCCCCC3)n2)cc1 | -24 | -6% | 13% | u
Cc1c(NC(=O)c2ccc3c(c2)OCO3)cccc1-c1nc2ccccc2o1 | -33 | 21µM* | -10% | 21µM*
Cc1cc(C)c2[nH]c(=O)c(CN(CC3CCCO3)C(=S)Nc3ccccc3)cc2c1 (stereo unspecified) | -10 | u | -8% | -6%
Cc1c(CN(C)C(=O)CSc2nc(-c3ccco3)cc(C(F)(F)F)n2)cnn1C | 8 | -9% | x | -2%
O=C(Nc1cccc(F)c1)N1CC[C@@]2(CCCN(S(=O)(=O)c3ccccc3)C2)C1 | x | x | -8% | x
CCCNc1nc(=S)n(-c2ccccc2)c(C)c1C(C)=O | u | 16%[46.1 µM] | 4% | 1%
CC1Cc2cc(S(=O)(=O)NCc3ccccc3)ccc2N1C(=O)C1CCC1 (stereo unspecified) | -11 | u | 1% | u
Cc1nc(Nc2ccc(Cl)cc2Cl)sc1C(=O)Nc1ccccc1 | -14 | u | -6% | -15%
COc1ccc(OC)c2nc3c(C(=O)NCCN(C)C)cccc3nc12 | -96* | u | -26% | u
Cc1ccc(C)c(N2CCN(C(=O)COc3cc(=O)n(C)c4ccccc34)CC2)c1 | -24 | -24% | u | 18µM*
COC(=O)[C@@]1(C#N)CC(=O)N([C@@H](C)c2ccccc2)[C@H]1c1ccc(OC)cc1 | -3 | x | x | x
O=C1NC(=S)NC(=O)C1=Cc1ccc(Br)s1 | -100* | x | u | x
CCCCCCCCn1c(=O)c(C(=O)OC)c(N)c2ccccc21 | -64* | u | u | u
CCOc1ccc(NC(=O)CSC2=Nc3ccccc3C3=NC(CCC(=O)NCc4cccs4)C(=O)N23)cc1 (stereo unspecified) | 0 | x | 0% | -22%[46.1 µM]
Cc1nnc(NCc2ccc(F)cc2)c2c1nnn2Cc1ccccc1Cl | 21 | u | -14% | -1%[46.1 µM]
CCc1c(C)nc(SCC(=O)CC(=O)OC(C)C)c(C#N)c1C | -4 | 0% | 7% | 11%
O=[S+]1([O-])C[C@@H](N2CCN(CCO)CC2)[C@@H](COCc2ccccc2)N1 | x | x | x | 12%[46.1 µM]
O=S(=O)(Nc1ccc(N2CCOCC2)cc1)c1ccc(F)cc1 | 20 | -28%[46.1 µM] | -4% | -13%
O=C(NCCc1ccc(F)cc1)C(=O)NCC1CCCN1S(=O)(=O)c1ccccc1 (stereo unspecified) | -34 | u | 40µM* | 7.1µM*
O=C(O)CCN1C(=O)/C(=C\c2cccc(Oc3ccccc3)c2)SC1=S | u | 0% | -18% | 0%
SMILES | HCMV inh | MARV entry inh | FMDV antiviral | Lassa entry inh
COc1cc(/C=C2/C(=O)N(C)C(=S)N2C)ccc1OCc1cccc(F)c1 | -68* | 7%[46.1 µM] | -1% | -7%[46.1 µM]
COc1ccc(-c2cc(C(F)(F)F)nc(N3CCCCC3)n2)cc1OC | 4 | u | -24% | u
O=C1C(n2ccc3ccccc32)c2ccccc2N1Cc1ccc(C(F)(F)F)cc1 (stereo unspecified) | 21 | x | x | x
CC(=O)Nc1ccc(S(=O)(=O)NCCNS(=O)(=O)c2ccc(NC(C)=O)cc2)cc1 | -7 | x | 7% | x
Cc1[nH]c2ccccc2c1/C=N/Nc1nc2ccccc2[nH]1 | -98* | u | 0% | u
CN(C)S(=O)(=O)c1ccc(Cl)c(C(=O)Nc2cccc([N+](=O)[O-])c2)c1 | -65* | x | u | x
O=c1c2ccccc2nc(/C=C/c2ccc(O)cc2)n1-c1ccccc1O | -39 | x | -9% | x
C=CCn1c(N)c(C(=O)NCC2CCCO2)sc1=S (stereo unspecified) | -62* | -2% | -16% | 18%
Cc1cc(C(=O)CSc2nc3ccc(Cl)cc3[nH]2)c(C)n1C | 37 | -1% | 8% | -3%
S=C(NCc1ccc2c(c1)OCO2)Nc1ccc(-c2nc3ccccc3[nH]2)cc1 | -61* | u | u | -12%
CN(CC(=O)Nc1ccc(OC(F)(F)F)cc1)C(=O)c1ccc(N2CCCC2=O)cc1 | -70* | x | u | x
Cc1ccc(NC(=O)Cc2ccc(-n3c(C)nc4cccnc43)cc2)cc1C | + | x | u | u
COc1ccc(CNC(=O)CSc2nc(-c3ccc(OC)c(OC)c3)cc(C(F)(F)F)n2)cc1 | -18 | u | -6% | -17%[46.1 µM]
Fc1ccc(CN(C2=NCCN2)c2c(Cl)cccc2Cl)cc1 | x | 18µM* | x | u
OC(CNc1ccccc1)COc1ccc(OCC(O)CNc2ccccc2)cc1 (stereo unspecified) | u | 11µM* | u | u
O=C1NC(=O)N(c2ccccc2F)C(=O)/C1=C/c1cn(CC(=O)N2CCOCC2)c2ccccc12 | 2 | -1%[46.1 µM] | 22µM* | u
COc1ccc(C2CC(=O)c3sc(NC(C)=O)nc3C2)cc1 (stereo unspecified) | -70* | u | -1% | -7%
COc1cc(/C=C(/C#N)c2nc3ccccc3[nH]2)ccc1OCc1ccc(C(=O)O)o1 | -18 | u | 3% | 13%
Nc1ccc2nc(-c3ccccc3)sc2c1 | -32 | u | 10µM* | 3.2µM*
CN(c1ccc(C(=O)N2CCN(Cc3ccccc3)CC2)cc1)S(=O)(=O)c1ccc(Cl)cc1 | -63* | u | -23% | -11%[46.1 µM]
CCn1c2ccccc2c2cc(NC(=O)c3cc(OC)cc(OC)c3)ccc21 | -92* | u | -7% | u
Cc1cc(C)cc(NC(=S)N(Cc2ccc(Cl)cc2)Cc2ccc(C(=O)O)cc2)c1 | -27 | -21%[46.1 µM] | 1% | 12%[46.1 µM]
Cc1ccc(-c2nnc(SCC(=O)N/N=C/c3ccc(C)s3)n2-c2ccccc2)cc1 | -35 | u | 0% | 16µM*
O=C(NCCc1csc(-c2ccc(Cl)cc2)n1)c1cccs1 | u | x | 25µM* | -24%[46.1 µM]
C/C(=N/O)C(=O)NCCCNCCCN(C)C | x | 5%[46.1 µM] | x | x
COc1ccc(CCNC(=O)CCc2c(C)nc3cc(-c4ccc(Cl)cc4)nn3c2C)c(OC)c1 | 6 | 10%[46.1 µM] | -9% | 4%[46.1 µM]
O=c1cc(-c2cc3ccccc3oc2=O)c2ccc(O)cc2o1 | x | x | -12% | x
Cc1ccc2c(c1)cc(CN(Cc1cccs1)C(=O)c1ccco1)c1nnnn12 | -28 | u | -23% | 16µM*
